According to PubChem BioAssay:
Values joined by “and” are separate entries in the source; they are usually repeats but may differ in a detail not shown here. Equal entries are not always repeated.

Columns and labels:
[1] = test system: Botulinum neurotoxin type F light chain protease (Clostridium botulinum); test: Clostridium botulinum type F light chain protease inhibitors, microsphere substrate cleavage, validation (AID 588459); settings: multiplex microsphere protease substrate cleavage assay, flow cytometry; at 10 µM; active compounds read high
[2] = molecular target: Botulinum neurotoxin type A (Clostridium botulinum) (UniProt P0DPI0); test: BoNT/A light chain protease inhibitors, biochemical, multiplex microsphere flow cytometry, validation set (AID 588460); settings: at 10 µM, active compounds read high
Chain of Botulinum neurotoxin type A (Clostridium botulinum) (P0DPI0 whole entry, looked up): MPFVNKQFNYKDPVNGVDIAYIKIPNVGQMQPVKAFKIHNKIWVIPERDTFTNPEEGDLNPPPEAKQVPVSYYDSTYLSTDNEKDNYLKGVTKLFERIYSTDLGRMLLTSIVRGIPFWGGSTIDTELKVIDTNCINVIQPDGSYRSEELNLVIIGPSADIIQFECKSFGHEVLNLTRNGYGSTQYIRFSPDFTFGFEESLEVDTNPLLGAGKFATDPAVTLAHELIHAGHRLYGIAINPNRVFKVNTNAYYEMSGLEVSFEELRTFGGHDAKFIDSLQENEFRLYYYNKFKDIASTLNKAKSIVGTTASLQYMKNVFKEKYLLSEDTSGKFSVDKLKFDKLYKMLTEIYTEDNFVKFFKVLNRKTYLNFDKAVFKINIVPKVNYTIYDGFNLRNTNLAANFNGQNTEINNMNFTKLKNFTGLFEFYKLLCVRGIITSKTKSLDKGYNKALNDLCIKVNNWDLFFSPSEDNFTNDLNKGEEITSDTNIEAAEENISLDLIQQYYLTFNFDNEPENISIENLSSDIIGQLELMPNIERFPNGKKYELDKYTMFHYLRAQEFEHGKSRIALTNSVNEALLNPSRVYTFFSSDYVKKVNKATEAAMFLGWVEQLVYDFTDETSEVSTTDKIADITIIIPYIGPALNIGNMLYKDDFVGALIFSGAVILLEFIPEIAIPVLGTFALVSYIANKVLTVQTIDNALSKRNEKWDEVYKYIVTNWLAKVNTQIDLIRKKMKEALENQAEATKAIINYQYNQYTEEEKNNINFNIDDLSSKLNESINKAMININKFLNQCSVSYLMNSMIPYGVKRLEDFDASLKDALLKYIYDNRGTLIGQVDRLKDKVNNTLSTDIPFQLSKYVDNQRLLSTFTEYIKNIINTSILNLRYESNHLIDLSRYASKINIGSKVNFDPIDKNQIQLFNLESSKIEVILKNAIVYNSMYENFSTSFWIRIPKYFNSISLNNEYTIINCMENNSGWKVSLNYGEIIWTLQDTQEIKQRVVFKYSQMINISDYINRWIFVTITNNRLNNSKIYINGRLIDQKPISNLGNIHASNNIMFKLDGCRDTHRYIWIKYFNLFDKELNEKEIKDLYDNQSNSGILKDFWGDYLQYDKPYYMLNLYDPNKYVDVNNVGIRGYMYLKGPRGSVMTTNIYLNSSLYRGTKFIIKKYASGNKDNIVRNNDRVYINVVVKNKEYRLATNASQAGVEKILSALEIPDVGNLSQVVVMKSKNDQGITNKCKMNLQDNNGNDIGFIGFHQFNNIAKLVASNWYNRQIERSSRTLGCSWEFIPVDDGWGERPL

[3] = molecular target: Lethal factor (Bacillus anthracis) (UniProt P15917); test: Bacillus anthracis lethal factor inhibition, microsphere flow cytometry protease assay, validation at 10 µM (AID 588461); settings: multiplex microsphere protease cleavage assay, active compounds read high
Chain of Lethal factor (Bacillus anthracis) (P15917 whole entry, looked up): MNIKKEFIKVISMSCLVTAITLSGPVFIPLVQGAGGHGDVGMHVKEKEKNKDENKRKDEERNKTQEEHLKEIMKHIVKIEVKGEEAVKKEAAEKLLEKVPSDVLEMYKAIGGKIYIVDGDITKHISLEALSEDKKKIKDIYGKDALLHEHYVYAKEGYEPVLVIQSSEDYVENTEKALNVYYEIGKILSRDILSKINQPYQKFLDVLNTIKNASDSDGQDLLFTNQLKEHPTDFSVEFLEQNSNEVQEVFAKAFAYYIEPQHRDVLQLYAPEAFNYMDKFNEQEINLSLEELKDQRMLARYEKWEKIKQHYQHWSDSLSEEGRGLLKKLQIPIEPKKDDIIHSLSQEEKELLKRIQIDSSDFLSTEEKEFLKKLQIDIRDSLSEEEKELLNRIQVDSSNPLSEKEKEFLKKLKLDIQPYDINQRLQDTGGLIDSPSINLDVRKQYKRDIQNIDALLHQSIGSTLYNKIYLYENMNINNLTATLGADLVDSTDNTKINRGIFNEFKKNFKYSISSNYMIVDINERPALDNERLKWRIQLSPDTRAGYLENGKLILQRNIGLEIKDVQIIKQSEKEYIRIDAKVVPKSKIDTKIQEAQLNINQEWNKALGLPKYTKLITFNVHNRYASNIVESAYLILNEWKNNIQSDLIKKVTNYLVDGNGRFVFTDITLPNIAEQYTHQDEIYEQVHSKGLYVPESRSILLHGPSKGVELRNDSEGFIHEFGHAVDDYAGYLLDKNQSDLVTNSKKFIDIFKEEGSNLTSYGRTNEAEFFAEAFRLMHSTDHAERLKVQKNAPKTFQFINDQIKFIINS

Measured: inhibition

Cc1ccc2c(ccc(=S)n2C)c1
inactive: [1] 1.7% | [2] 0.8% | [3] 7.4%

CC1CCN(CCOCCOc2ccccc2Br)CC1
inactive: [1] 1.2% | [2] 0.3% | [3] 3.9%

C[N+](C)(C)CCCCCCCCCC[N+](C)(C)C
inactive: [1] -0.3% | [2] -0.8% | [3] -5.3%

CN(CCO)CC(O)Cn1cnc2c1c(=O)n(C)c(=O)n2C (centres undefined) (tested in a mixture with another compound)
inactive: [1] -0.4% | [2] 1.1% | [3] -3.6%

CCOC(=O)Nc1ccc2c(c1)N(C(=O)CCN1CCOCC1)c1ccccc1S2
inactive: [1] -1.6% | [2] -1.4% | [3] 0.2%

CCCC(CCC)C(=O)OC1C[C@H]2CC[C@@H](C1)[N+]2(C)C (some centres undefined)
inactive: [1] -1.1% | [2] 1% | [3] 2.3%

CC[N+](C)(C)Cc1ccccc1Br
inactive: [1] 2.1% | [2] -0.1% | [3] 0.6%

CCOc1ccc(C(=O)NCC2(c3ccccc3)CCOCC2)cc1
inactive: [1] -5.3% | [2] -0.2% | [3] -6.4%

CC(=O)C1=C(O)C(=O)N(Cc2cccnc2)C1c1ccc(C(C)C)cc1 (centres undefined)
inactive: [1] 3.2% | [2] 4.3% | [3] 7%

O=C1CCc2cc(OCCCCc3nnnn3C3CCCCC3)ccc2N1
inactive: [1] -0.2% | [2] -0.9% | [3] -5.5%

O=C(O)c1ccc(-c2ccc(O)c(F)c2)cc1
inactive: [1] -6.5% | [2] -1.7% | [3] 0.4%

CCCOc1ccc(-c2cc(C(=O)NCC3CCCO3)c3ccccc3n2)cc1 (centres undefined)
inactive: [1] -0.2% | [2] -0.7% | [3] -5.1%

COc1ccc(C2NC(=O)c3ccccc3N2)cc1OC (centres undefined)
inactive: [1] -2.5% | [2] -0.1% | [3] -2.9%

OC[C@H]1O[C@@H](n2cnc3c(Nc4ccccc4)ncnc32)[C@H](O)[C@@H]1O
inactive: [1] 1.4% | [2] -0.2% | [3] -2.1%

CC(C)(C)C(=O)NC(=S)Nc1sc2c(c1C(N)=O)CCC2
inactive: [1] 0.8% | [2] 0.4% | [3] -1.2%

CC(=O)SC1CC2=CC(=O)CCC2(C)C2CCC3(C)C(CCC34CCC(=O)O4)C12 (centres undefined)
inactive: [1] 0% | [2] 0.1% | [3] -5.9%

CCc1cccc2c3c([nH]c12)C(CC)(CC(=O)O)OCC3 (centres undefined)
inactive: [1] -3.9% | [2] -0.3% | [3] -0.8%

CC(=O)c1cc2c(cc1NC(=O)c1ccco1)OCCO2
inactive: [1] -1.7% | [2] -1.3% | [3] -1.9%

COC(=O)c1ccccc1OCCOCCOc1cccc2ccc(C)nc12
inactive: [1] 0.3% | [2] 3.8% | [3] -4%

Nc1ccc(C(=O)O)c(O)c1
inactive: [1] -4.5% and 1.6% | [2] -0.4% and -0.2% | [3] -12% and -5.3%

N/C(=N\OS(=O)(=O)c1ccc2ccccc2c1)c1cccnc1
inactive: [1] -1.4% | [2] -0.9% | [3] 0.2%

Nc1[nH]c(=O)ncc1F
inactive: [1] 1.1% | [2] -0.5% | [3] 0%

COc1cc2c(cc1OC)C(Cc1ccc(O)cc1)N(C)CC2 (centres undefined)
inactive: [1] 2.2% | [2] 0% | [3] -0.9%

CCc1ccc2oc(=O)cc(CN3CCC(C)CC3)c2c1
inactive: [1] 5.5% | [2] 0.8% | [3] 1.4%

CN(C)CCC(c1ccc(Br)cc1)c1ccccn1 (centres undefined)
inactive: [1] 1.3% | [2] -0.7% | [3] -8.1%

CC(C)CC(=O)N(Cc1ccc(F)cc1)C1CCS(=O)(=O)C1 (centres undefined)
inactive: [1] 8.9% | [2] 3.7% | [3] -4%

NC(=O)N1c2ccccc2C=Cc2ccccc21
inactive: [1] 1.3% | [2] -0.2% | [3] 8.1%

CCCc1cc(=O)[nH]c(=S)[nH]1
inactive: [1] -2.4% | [2] 1.4% | [3] 1.8%

C[C@]12CC[C@@H]3c4ccc(O)cc4CC[C@H]3[C@@H]1C[C@@H](O)[C@@H]2O[C@@H]1O[C@H](C(=O)O)[C@@H](O)[C@H](O)[C@H]1O
inactive: [1] -1.9% | [2] 0.2% | [3] -6.5%

Cc1ccc(/C(=C\CN2CCCC2)c2ccccn2)cc1
inactive: [1] -2% | [2] 0.3% | [3] 11.9%

O=C(O)c1cc(-c2ccc3c(c2)OCO3)nc2ccc(Br)cc12
inactive: [1] -1% | [2] 3% | [3] -2.6%

O=C(CCCCCCCC(=O)c1ccccc1)c1ccccc1
inactive: [1] -2% | [2] -2.3% | [3] -9.8%

CN1CCN(CCCN2c3ccccc3Sc3ccc(C(F)(F)F)cc32)CC1
inactive: [1] 0.3% | [2] -0.5% | [3] -3.1%

O=C(CSCc1ccccc1)NCCCN1CCOCC1
inactive: [1] -2.9% | [2] -0.9% | [3] -8.8%

CC(=O)O[C@]1(C(C)=O)CC[C@H]2[C@@H]3C=C(C)C4=CC(=O)CC[C@]4(C)[C@H]3CC[C@@]21C
inactive: [1] 2% | [2] 1.2% | [3] -4.2%

CCN(CC)Cc1c[nH]c2c(C(=O)OC)cccc12
inactive: [1] -0.7% | [2] 0.3% | [3] 6.7%

Cc1cc(OC(=O)CNC(=O)OC(C)(C)C)c2c(C)cc(=O)oc2c1
inactive: [1] -0.2% | [2] -0.7% | [3] 5.4%

CCOc1ccc2ccccc2c1C(=O)N[C@@H]1C(=O)N2[C@@H]1SC(C)(C)[C@@H]2C(=O)O
inactive: [1] 5.4% | [2] 1.2% | [3] 0.3%

CC(C)Cc1cc(C(=O)N2CCC(N3CCC(C(=O)N4CCCC4)CC3)CC2)n[nH]1
inactive: [1] -0.1% | [2] -2% | [3] -0.4%

COc1cccc(-n2cc(CNCc3c(C(=O)N(C)C)nc4ccc(Cl)cn34)cn2)c1
inactive: [1] 1.3% | [2] -0.7% | [3] 7.5%

OC[C@H]1O[C@@H](n2cnc3c(NC4CCCC4)ncnc32)[C@H](O)[C@@H]1O
inactive: [1] -1.4% | [2] 0.2% | [3] -6.9%

CCOC(=O)N1CCN(Cc2nc(Cc3cccc(F)c3)no2)CC1
inactive: [1] 1.3% | [2] 0% | [3] 3.3%

O=C(O)c1cc2cc(Cl)cc(Cl)c2oc1=O
inactive: [1] -2.3% | [2] 0.4% | [3] 1.1%

O=C(O)CCCCCCNC(=O)c1cncc(O)c1
inactive: [1] -1.8% | [2] 0.2% | [3] 7.5%

COC(=O)C1=C(C)N(C)C(=S)NC1c1ccc(Cl)cc1 (centres undefined)
inactive: [1] -0.7% | [2] -0.5% | [3] -4%

C=CCn1c(SCC(=O)NC2CCCCC2)nc2ccccc2c1=O
inactive: [1] -0.1% | [2] -1.1% | [3] -3.5%

COc1ccc2oc(=O)c(C(=O)N3CCN(c4ccccc4)CC3)cc2c1
inactive: [1] -1% | [2] 0.2% | [3] 1.6%

CNCCC=C1c2ccccc2CCc2ccccc21
inactive: [1] -4.9% | [2] 0.2% | [3] -5.8%

CC1=CC2(O)OCCN(CCO)C2=CC1=O (centres undefined)
inactive: [1] -1.5% | [2] -1% | [3] 2.5%

O=C(NC(=S)N1CCCCC1)c1cccnc1
inactive: [1] 1.2% | [2] 1% | [3] -4.6%

COC(=O)c1[nH]c(=O)c2ccccc2c1O
inactive: [1] 0.4% | [2] 0.2% | [3] -1.7%

C=CCNC(=O)c1ccc(-c2cccc([N+](=O)[O-])c2)o1
inactive: [1] -1.3% | [2] -0.6% | [3] -3%

Cc1ccc2c(c1)C(C)(C)[C@]1(C)NC(=O)CCN21
inactive: [1] -1.8% | [2] -0.2% | [3] 0%

CCN(CC)CCNc1ccc(CO)c2sc3ccccc3c(=O)c12
inactive: [1] 0.5% | [2] -0.5% | [3] -7%

CCOC(=O)C1NN=C(C(=O)c2ccccc2)C1c1ccc(Cl)cc1 (centres undefined)
inactive: [1] 3% | [2] 1.4% | [3] 3.2%

CNCCCC1c2ccccc2C=Cc2ccccc21
inactive: [1] -5.9% | [2] -1.6% | [3] -1%

Cc1ccc(C)c(OCCCC(C)(C)C(=O)O)c1
inactive: [1] 1.7% | [2] -0.3% | [3] 1.8%

Cc1ccc(S(=O)(=O)N2CCC(C(=O)N[C@@H](C)C(=O)NC3CCS(=O)(=O)C3)CC2)cc1 (some centres undefined)
inactive: [1] 2.1% | [2] 1.5% | [3] 11.8%

COc1cc(C(=O)Nc2ccc(N(C)C)cc2)c([N+](=O)[O-])cc1OC
inactive: [1] -2.4% | [2] -0.2% | [3] -19.3%

CC(=O)C1=C(Nc2ccc(C)cc2)CC(C)(O)C(C(C)=O)C1c1ccco1 (centres undefined)
inactive: [1] 1% | [2] 0% | [3] -2.3%

CC(C)Cn1c(=S)[nH]c2cc(C(=O)O)ccc2c1=O
inactive: [1] -4.3% | [2] -0.4% | [3] -0.6%

COc1ccc(/C=N\NC(=O)CCc2c(C)n[nH]c2C)c(OC)c1OC
inactive: [1] -0.8% | [2] 0.3% | [3] 8.6%

COc1ccccc1C(=O)N=C1NC(=O)CC2C(=O)NCCN12 (centres undefined)
inactive: [1] -2.8% | [2] -1.5% | [3] -5.2%
